Molecules are shown by their SMILES.

Common to all, as to assay type: functional
For assay [1], the target named is Solute carrier family 2, facilitated glucose transporter member 1 (Homo sapiens) (UniProt P11166). Kind of assay: ST_JUDE_LEISH: Cytotoxicity at 2uM final concentration against transgenic Leishmania Mexicana promastigotes LmGLUT1 that are glucose transport deficient and complemented with the human glucose transporter GLUT1. Activity is measured by DNA content using SYBR green in vitro.
Solute carrier family 2, facilitated glucose transporter member 1 (Homo sapiens), sequence (P11166 whole entry): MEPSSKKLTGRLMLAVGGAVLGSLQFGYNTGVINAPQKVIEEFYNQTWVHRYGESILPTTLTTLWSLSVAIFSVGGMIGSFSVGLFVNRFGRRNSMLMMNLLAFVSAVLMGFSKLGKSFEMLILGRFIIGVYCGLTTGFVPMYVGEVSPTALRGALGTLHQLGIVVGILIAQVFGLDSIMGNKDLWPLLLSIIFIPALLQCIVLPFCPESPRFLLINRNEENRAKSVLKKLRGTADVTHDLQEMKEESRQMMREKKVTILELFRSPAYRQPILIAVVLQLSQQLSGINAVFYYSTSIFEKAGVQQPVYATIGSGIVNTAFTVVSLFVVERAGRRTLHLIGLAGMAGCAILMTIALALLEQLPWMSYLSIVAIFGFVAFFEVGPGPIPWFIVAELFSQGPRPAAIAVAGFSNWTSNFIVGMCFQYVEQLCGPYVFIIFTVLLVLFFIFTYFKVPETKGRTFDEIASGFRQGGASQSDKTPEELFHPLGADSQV

Assay [2] concerns the target Hexose transporter 1 (Plasmodium falciparum) (UniProt O97467). The assay can be described thus: ST_JUDE_LEISH: Cytotoxicity at 2uM final concentration against transgenic Leishmania Mexicana promastigotes LmPfHT that are glucose transport deficient and complemented with the Plasmodium falciparum hexose transporter. Activity is measured by DNA content using SYBR green in vitro.

In assay [3] the target is Glucose transporter (Leishmania mexicana) (UniProt O61059). Kind of assay: ST_JUDE_LEISH: Cytotoxicity at 2uM final concentration against transgenic Leishmania Mexicana promastigotes LmGT2 that are glucose transport deficient and complemented with the L. Mexicana glucose transporter 2. Activity is measured by DNA content using SYBR green in vitro.

For orientation: inhibition means the relative decrease from the control value, in per cent. On to `COc1ccc(-c2ccc(Nc3cccc(S(=O)(=O)CCN4CCC(CCN(C)C)CC4)c3)nc2)cn1`, for which the inhibition is -2.17% in assay [1], -1.68% in assay [2] and 1.63% in assay [3].
Consider `Oc1ccccc1CN1CCN(C(c2ccccc2)c2ccccc2)CC1`, for which the figures for the inhibition in assay [1], in assay [2] and in assay [3] were 3.02%, 6.5% and -0.06%, respectively.
Turning to `CC(=O)Nc1ccc(CN2CCC(NC(=O)c3ccc(-c4cccc(Cl)c4)s3)CC2)cc1`, the inhibition in assay [1] is 2.01%; in assay [2], -0.15%; in assay [3], 2.8%.
Regarding `CCc1ccc(C2CCN(CCCCNC(=O)c3ccc(-c4ccc(C(F)(F)F)cc4)cc3)CC2)c(OCCO)c1`, the inhibition in assay [1] stood at 7.26%; in assay [2], 7.58%; in assay [3], 6.13%.
Regarding `CCOc1cccc(C(=O)Nc2ccc(-c3nc4ccccc4[nH]3)cc2)c1`, the inhibition in assay [1] turned out to be 4.46%; in assay [2], 3.79%; in assay [3], 3.58%.
In the same order, the values of `CC(=O)c1cccc(NC(=O)C2c3ccccc3C(=O)N(CC(C)C)C2c2cccs2)c1` (stereo not drawn) are -0.21%, 0.13% and 0.19%.
In the same order, the values of `CC(C)c1cccc(C(C)C)c1NC(=O)NNC(=O)c1ccc(CCN2CCC(c3nc(COCC(F)(F)F)c(-c4ccc(F)cc4)o3)CC2)cc1` are 10.8%, 11.4% and 12.7%.
`FC(F)(F)c1cccc2c(NN=Cc3ccccc3)ccnc12`: the inhibition came to 2.7% in assay [1], 2.21% in assay [2] and 1.42% in assay [3].
As to `O=C(COc1ccccc1)N(Cc1ccc(-c2ccc(CNC3Cc4ccccc4C3)cc2)cc1)C1CCNCC1`, the inhibition was 2.8% in assay [1], 2.48% in assay [2] and 2.61% in assay [3].
The corresponding values for `CC(=O)N(C)C1CCN(Cc2ccc(-c3cccc(-c4nc5cc(F)ccc5[nH]4)c3)cc2)C1` (stereo not drawn) are 1.27%, -0.26% and 1.68%.
For the compound `COc1cc2nccc(Nc3ccc(Oc4ccccc4)cc3)c2cc1OC`, the inhibition in assay [1] is 3.01%; in assay [2], 9.3%; in assay [3], 4.02%.
The corresponding values for `CC[C@@H]([C@@H](CC(C)C)C(=O)N[C@@H](CCCCNC(=O)OCc1ccccc1)C(=O)Nc1ccccn1)N(O)C=O` are 4.89%, 4.71% and 3.88%.
In the same order, the values of `O=c1cc(NCCCNCc2cccc(SC(F)(F)F)c2)[nH]c2ccccc12` are 3.33%, 3.61% and 3.15%.
Consider `Cc1cccn2c(=O)c3cc(C(=O)NC(C)c4ccccc4)c(=N)n(CCc4ccccc4)c3nc12` (stereo not drawn), for which the inhibition in assay [1] worked out at 12.2%; in assay [2] it was 16.8%; in assay [3] it was 11.9%.
In the case of `Cc1nnc(Sc2ncnc3scc(-c4ccc(F)cc4)c23)s1`, the inhibition worked out at 2.38% in assay [1], 3.03% in assay [2] and 1.02% in assay [3].
In the same order, the values of `O=C(Nc1ccc(Cl)cc1)NC1CCN(CCCCCNC(=O)C2CC2c2ccc(Cl)c(Cl)c2)CC1` (stereo not drawn) are 9.93%, 9.43% and 7.34%.
`CC(C)CNCc1cccc(-c2ccc(CNc3ccc(C(=O)c4ccccc4)cc3)cc2)c1`: the inhibition is 1.27% in assay [1], 0.62% in assay [2] and -1.03% in assay [3].
The corresponding values for `O=C(/C=C/c1ccc(Cl)c(Cl)c1)NCCCCCN1CCC(C(=O)Nc2ccc(Cl)c(Cl)c2)CC1` are 3%, 2.54% and 2.34%.
For `COc1ccc(NC(=O)NC2CCN(c3ccnc4cc(Cl)ccc34)C2)cc1` (stereo not drawn), the inhibition in assay [1] was 4.89%; in assay [2], 2.85%; in assay [3] it was 1.86%.
Consider `Cc1[nH]c(C)c(-c2ccc(-c3ccc(Cl)cc3)cc2)c(=O)c1Cl`, for which the inhibition in assay [1] was -0.9%; in assay [2], 0.3%; in assay [3] it was 1.13%.
As for `Cc1cc(-c2nc3ccc(CN4CCN(C)CC4)cc3[nH]2)nn1Cc1cc(Cl)ccc1OCc1ccccc1`, the results for the inhibition in assay [1], in assay [2] and in assay [3] were 3.84%, 3.27% and 2.54%, respectively.
In the same order, the values of `c1ccc2c(c1)CN(Cc1ccsc1)CC1(CCN(Cc3c[nH]c4cnccc34)CC1)O2` are 4.5%, 3.19% and 6.86%.
In the same order, the values of `N=C(N)c1ccc(C(=O)Nc2cccc(C(=N)N)c2)cc1` are -0.57%, 0.84% and -0.81%.
In the same order, the values of `N#CN1CC[C@@H](OC(=O)N[C@@H]2C[C@H]2c2ccccc2)C1` are 8.37%, 7.38% and 4.43%.
For the compound `CCOc1cc(C(=O)N[C@@H](Cc2ccccc2)[C@H](O)CNCc2cc(OC)cc(OC)c2)cc(N2CCCS2(=O)=O)c1`, the inhibition in assay [1] was -0.26%; in assay [2] it was -0.9%; in assay [3] it was 1.04%.
As to `COc1ccc(-c2cccc(NC(=O)c3cccc(C#N)c3)c2)cc1CNC(C)C`, the results for the inhibition in assay [1], in assay [2] and in assay [3] were 9.6%, 8.42% and 5.03%, respectively.
Regarding `O=C(Nc1ccc(Cl)cc1)N[C@H]1CCN(CCCCCNC(=O)C2CC2c2ccc(Cl)c(Cl)c2)C1` (stereo partly drawn), the inhibition was found to be 8.91% in assay [1], 6.32% in assay [2] and 8.02% in assay [3].
The corresponding values for `COCCNCc1cccc(C#Cc2cc3ncnc(Nc4ccc(OCc5cccc(F)c5)c(Cl)c4)c3s2)n1` are 5.28%, 5.8% and 3.62%.
In the same order, the values of `C[C@H](NC(=O)c1cc(-c2ccc(C(C)(C)C)cc2)no1)C(=O)O.C[C@H](NC(=O)c1conc1-c1ccc(C(C)(C)C)cc1)C(=O)O` are -0.02%, 0.23% and 1.58%.
With `Cc1cc(OCC2CCN(c3ncc(C(=O)Nc4ccccc4)cc3Cl)CC2)ccc1F`, the inhibition in assay [1] was 1.05%; in assay [2], -2.28%; in assay [3] it was 0.4%.
In the same order, the values of `COC(=O)c1cccc(NC(=O)NC2CCN(c3ccnc(Nc4ccc(OC)cc4)n3)C2)c1` (stereo not drawn) are 0.29%, 0.86% and 0.1%.

For the origin of these results see ChEMBL document CHEMBL3433997, “St. Jude Leishmania screening dataset” (2016).
